From PubChem BioAssay AID1051 (The Scripps Research Institute Molecular Screening Center, 2008)
Screen size: about 99,000 compounds; about 340 (0.34%) were called active. Rule as the data show it: active = TR-FRET ratio above about 2300; inactive = the rest. Only a selection was taken, and actives are over-represented in it overall.

Experiment: TR-FRET detection interference compounds, primary screen, artefact control for PPARgamma SRC-1 recruitment agonists, biochemical, TR-FRET emission ratio (AID 1051)
Conditions: TR-FRET detection artefact counter-screen, at 8 µM, hits give high values
In the case of `Cn1cc(CCC(=O)N2CCCC(C(=O)c3ccc(C(C)(C)C)cc3)C2)cn1` (centres undefined), the TR-FRET ratio is reported as 2020 (inactive). In the case of `CCc1ccc(CN(C)C(=O)CCc2nnc(-c3ccc(-c4ccccc4)cc3)o2)nc1`, the TR-FRET ratio is reported as 1540 (inactive). For `Cc1nc(N)c(Br)c(C)c1Br`, the TR-FRET ratio was 1890 (inactive). In the case of `CC1CCCN(S(=O)(=O)c2ccc(N(C(=O)c3cnccn3)C(C(=O)NC3CCCCC3)c3cccs3)cc2)C1` (centres undefined), the TR-FRET ratio is reported as 1760 (inactive). For `COC(=O)c1ccc(CN2CCN(CCCc3ccccc3)C(CCO)C2)cc1` (centres undefined), the TR-FRET ratio was 1770 (inactive). In the case of `CCC1CO/C(=C(\C(=C(Cl)Cl)N2CCOCC2)[N+](=O)[O-])N1` (centres undefined), the TR-FRET ratio is reported as 1830 (inactive). With `Cc1ccc(N2C(=O)C(NC(=O)c3c(F)cccc3F)(C(F)(F)F)C3=C2CC(C)(C)CC3=O)cc1` (centres undefined) the TR-FRET ratio was 1770 (inactive). For `O=C(NCCCNc1ccc([N+](=O)[O-])cc1Cl)c1ccccc1F`, the TR-FRET ratio was 1920 (inactive). For `CCC(CC)C(=O)N1CCN(c2cccc(C)c2C)CC1`, the TR-FRET ratio was 1600 (inactive). For `CC(C)n1c(=O)[nH]c2cc(C(=O)Nc3ccccc3)ccc21`, the TR-FRET ratio was 1850 (inactive). With `CC(=O)Nc1ccc(S(=O)(=O)Nc2ccc(-c3ccc4nnc(C)n4n3)cc2)cc1` the TR-FRET ratio was 1930 (inactive). In the case of `N#Cc1ccc(C(=O)Nc2nc(-c3cccs3)c(C(=O)C(F)(F)F)s2)cc1`, the TR-FRET ratio is reported as 2000 (inactive). With `N#Cc1c(-c2ccc(Cl)cc2)c2c([nH]c1=S)CCCC2` the TR-FRET ratio was 2380 (active). In the case of `COc1ccc(C)cc1NC(=S)Nc1ccccc1SC`, the TR-FRET ratio is reported as 1550 (inactive). With `O=c1c2ccccc2c(-c2ccccc2)nn1Cc1ccccc1` the TR-FRET ratio was 1740 (inactive). In the case of `CNc1nccc(-c2ccc(Cl)cc2)c1C#N`, the TR-FRET ratio is reported as 1880 (inactive). For `CC(C)N(C(=O)Cn1cc(SCC(=O)N2CCCC2)c2ccccc21)C(C)C`, the TR-FRET ratio was 1650 (inactive). For `Clc1cccc(-c2nc(NCC3CCCO3)c3ccccc3n2)c1` (centres undefined), the TR-FRET ratio was 1630 (inactive). In the case of `O=C(NNS(=O)(=O)c1ccc(F)cc1)c1cnccn1`, the TR-FRET ratio is reported as 1930 (inactive). For `Cc1ccc(OC(=O)CCC(=O)Nc2ccc(Br)cc2)cc1`, the TR-FRET ratio was 1980 (inactive). With `NC(=O)COC(=O)c1cc(S(=O)(=O)N2CCN(c3ccccc3)CC2)ccc1Cl` the TR-FRET ratio was 1880 (inactive). In the case of `CC(OC(=O)CNS(=O)(=O)/C=C/c1ccccc1)C(=O)Nc1ccc(S(=O)(=O)N2CCCC2)cc1` (centres undefined), the TR-FRET ratio is reported as 1670 (inactive). With `O=C(COC(=O)c1ccc(F)cc1)Nc1nc2ccc([N+](=O)[O-])cc2s1` the TR-FRET ratio was 1760 (inactive). In the case of `CC(NC(=O)CCC(=O)N1CCN(S(=O)(=O)c2ccc(Cl)cc2)CC1)c1ccccc1` (centres undefined), the TR-FRET ratio is reported as 2170 (inactive). For `CCOC(=O)C1CCCN(C(=O)c2cccc(S(=O)(=O)N3CCOCC3)c2)C1` (centres undefined), the TR-FRET ratio was 1820 (inactive). With `CCN(C(=O)COc1cccnc1[N+](=O)[O-])C1CCS(=O)(=O)C1` (centres undefined) the TR-FRET ratio was 1750 (inactive). With `COCc1c(C(=O)N/N=C/C2CC=CCC2)nnn1-c1nonc1N` (centres undefined) the TR-FRET ratio was 1650 (inactive). For `CCN(CC)Cc1nc2sc(C)c(C)c2c(=O)[nH]1`, the TR-FRET ratio was 1970 (inactive). For `O=C(Nc1ccccc1)N1CCN(C(=O)Nc2ccccc2)CC1`, the TR-FRET ratio was 1700 (inactive). For `N#Cc1c(NC(=O)C2CC(Cl)=CCC2C(=O)O)sc2c1CCCCC2` (centres undefined), the TR-FRET ratio was 1990 (inactive). In the case of `CCOC(=O)NC(=O)C(=CNc1cccc(OC)c1)C(=O)NC(=O)OCC`, the TR-FRET ratio is reported as 1950 (inactive). With `CCC(C)NC(=O)/C=C/c1ccc(S(=O)(=O)NCc2ccco2)cc1` (centres undefined) the TR-FRET ratio was 1910 (inactive). With `CCOC(=O)c1c(C)[nH]c(=S)c(C#N)c1-c1ccccc1` the TR-FRET ratio was 1630 (inactive). For `Cc1ccc(CN2CCN(/N=C/c3cccnc3)CC2)c(C)c1`, the TR-FRET ratio was 1720 (inactive). For `C/C(=N/OC(=O)c1cccc(C(F)(F)F)c1)c1cnccn1`, the TR-FRET ratio was 1580 (inactive). In the case of `O=C(OCC(=O)N1CCOCC1)c1ccc(N2CCOCC2)c([N+](=O)[O-])c1`, the TR-FRET ratio is reported as 2030 (inactive). In the case of `CCN(CCn1cccn1)C(=O)CC1C(=O)NCCN1Cc1cccc(OC)c1OC` (centres undefined), the TR-FRET ratio is reported as 1620 (inactive). With `Fc1ccc(COc2cccc(-c3n[nH]c(=S)o3)c2)cc1` the TR-FRET ratio was 3340 (active). For `C/C(N)=C(/C#N)C(=O)COC(=O)C1CCN(C(=O)c2ccc(Cl)cc2)CC1`, the TR-FRET ratio was 1880 (inactive). For `O=C(CC1C(=O)NCCN1Cc1ccc(-c2ccccc2)cc1)NCC1CCOCC1` (centres undefined), the TR-FRET ratio was 1730 (inactive). With `O=C(Nc1nnc(-c2ccco2)o1)c1ccc(S(=O)(=O)N2CCOCC2)cc1` the TR-FRET ratio was 1880 (inactive). In the case of `COc1ccc(NC(=S)N2CCCC(CO)C2)c(OC)c1` (centres undefined), the TR-FRET ratio is reported as 1690 (inactive). In the case of `Cc1sc2nc(CC(N)=O)[nH]c(=O)c2c1-c1ccccc1`, the TR-FRET ratio is reported as 1690 (inactive). In the case of `O=C(N/N=C/c1ccc([N+](=O)[O-])o1)c1cccc(S(=O)(=O)N2CCOCC2)c1`, the TR-FRET ratio is reported as 2000 (inactive). For `O=S(=O)(c1ccc(-c2ccccc2)cc1)N1CCCC1`, the TR-FRET ratio was 1580 (inactive). With `COc1ccc(-n2nnnc2SCC(=O)NCc2cccs2)cc1` the TR-FRET ratio was 1830 (inactive). With `CCN(CC)S(=O)(=O)c1ccc(Cl)c(NC(=O)c2ccncc2)c1` the TR-FRET ratio was 1750 (inactive). In the case of `CCOC(=O)Cc1csc(NC(=O)CSc2ccc(Br)cc2)n1`, the TR-FRET ratio is reported as 1780 (inactive). In the case of `COc1cc(NC(=O)COC(=O)CSc2ccc3ccccc3c2)c(C)cc1[N+](=O)[O-]`, the TR-FRET ratio is reported as 1730 (inactive). In the case of `C/C(N)=C(/C#N)C(=O)COC(=O)c1cc(-c2ccccc2)nc2ccc(Br)cc12`, the TR-FRET ratio is reported as 1910 (inactive). With `CCn1c(=O)cc(SCC(=O)NCCC2=CCCCC2)c2ccccc21` the TR-FRET ratio was 2120 (inactive). In the case of `O=C(Nc1cccnc1)c1ccc(Cl)cc1[N+](=O)[O-]`, the TR-FRET ratio is reported as 2040 (inactive). With `C/C(=N/O)c1ccc(N2C(=O)C3C4C=CC(C3C2=O)C2C3C(=O)N(c5ccc(/C(C)=N/O)cc5)C(=O)C3C42)cc1` (centres undefined) the TR-FRET ratio was 1760 (inactive). For `CCn1c(COc2ccccc2)nnc1SCC(=O)NCc1ccco1`, the TR-FRET ratio was 1770 (inactive). In the case of `CC(=O)N(CCCN(C)C)c1nc2ccc(C)cc2s1`, the TR-FRET ratio is reported as 2080 (inactive). For `COc1cccc(NC(=O)c2ccc(S(=O)(=O)N(C)C)cc2)c1`, the TR-FRET ratio was 1680 (inactive). For `COCCNC(=O)C(OC(=O)c1cccs1)c1ccc(F)cc1` (centres undefined), the TR-FRET ratio was 1860 (inactive). In the case of `Cc1ccc(Sc2ccncc2S(N)(=O)=O)cc1`, the TR-FRET ratio is reported as 1560 (inactive). For `Cc1ccccc1CN(c1ccc(C(=O)NCC2CCCO2)cc1)S(C)(=O)=O` (centres undefined), the TR-FRET ratio was 1760 (inactive). For `C=CCc1cccc2cc(C(=O)NC3CCCC3)c(=O)oc12`, the TR-FRET ratio was 1900 (inactive). In the case of `CCOc1cnc(-c2c(-c3ccccc3Cl)noc2C)o1`, the TR-FRET ratio is reported as 1830 (inactive). With `CCN(CC)P(=O)(Nc1ccc(SC(F)F)cc1)c1ccc(N(C)C)cc1NC(=O)c1ccco1` (centres undefined) the TR-FRET ratio was 1800 (inactive). With `O=[N+]([O-])c1cc(S(=O)(=O)N2CCCC2)ccc1NN=C1CCCC1` the TR-FRET ratio was 1910 (inactive). In the case of `CC(C)OC(=O)CN1CCN(c2ccc(Cl)cc2)CC1`, the TR-FRET ratio is reported as 1890 (inactive). In the case of `O=C(CO/N=C/c1ccc(OC(F)F)cc1)NCc1ccc(F)cc1`, the TR-FRET ratio is reported as 1970 (inactive). With `CCOc1ccc(N(CC(=O)NCCc2ccc(OC)cc2)S(C)(=O)=O)cc1` the TR-FRET ratio was 1790 (inactive). For `O=C(Nc1ccncc1)c1cc(-c2ccccn2)nc2ccc(Br)cc12`, the TR-FRET ratio was 1860 (inactive). In the case of `CC(C)CNC(=O)C(=O)Nc1ccc(N(C)C)cc1`, the TR-FRET ratio is reported as 1880 (inactive). With `CCOc1cc(CNn2c(C)nnc2SCC(=O)NC(C)(C)C)ccc1OCC(=O)NC(C)(C)C` the TR-FRET ratio was 1840 (inactive). With `S=C(Cc1ccc(Cl)cc1)N1CCOCC1` the TR-FRET ratio was 2050 (inactive). With `CC(=O)OC(COc1ccc(F)cc1)Cn1cnc2ccccc21` (centres undefined) the TR-FRET ratio was 1950 (inactive). For `Cc1ccc(C2NC(C(=O)O)CS2)cc1` (centres undefined), the TR-FRET ratio was 1760 (inactive). For `CN(C)c1ccc(N/C=C/C(=O)C(F)(F)F)cc1`, the TR-FRET ratio was 2320 (active). For `S=c1[nH]nc(-c2ccccc2)n1/N=C/c1c[nH]c2ccccc12`, the TR-FRET ratio was 1810 (inactive). For `Cc1nn(C)c(C)c1S(=O)(=O)N1CCC(CO)(Cc2ccc(Cl)cc2)CC1`, the TR-FRET ratio was 1980 (inactive). With `CC(OC(=O)c1ccc2ccccc2n1)C(=O)c1ccccc1` (centres undefined) the TR-FRET ratio was 1760 (inactive). With `COc1ccc(S(=O)(=O)N2CCCCCC2)cc1C(=O)OCC(=O)Nc1cc(C)on1` the TR-FRET ratio was 2360 (active). In the case of `Cc1ccccc1-c1n[nH]c(=S)n1/N=C/c1ccc(-c2ccccc2Br)o1`, the TR-FRET ratio is reported as 2950 (active). With `Cc1nc(N2CCC(C)CC2)c2c(C)c(C(=O)Nc3cc(F)ccc3C)sc2n1` the TR-FRET ratio was 2400 (active). With `Cc1nc(N2CCN(c3ccccn3)CC2)c2c(C)c(C(=O)Nc3ccc(F)cc3)sc2n1` the TR-FRET ratio was 1920 (inactive). For `COc1ccc(/C=N/NC(=O)Cn2cc(C(F)(F)F)ccc2=O)cc1`, the TR-FRET ratio was 1880 (inactive). In the case of `CNC(=O)NC(=O)C(OC(=O)c1cccc(S(=O)(=O)N2CCCCC2)c1)c1ccccc1` (centres undefined), the TR-FRET ratio is reported as 1550 (inactive). In the case of `O=S(=O)(Nc1cc(S(=O)(=O)N2CCOCC2)ccc1N1CCCC1)c1cccs1`, the TR-FRET ratio is reported as 1650 (inactive). With `Cc1nc(N2CCOCC2)c2c(C)c(C(=O)Nc3ccc(C(F)(F)F)cc3)sc2n1` the TR-FRET ratio was 1820 (inactive). With `Cc1nc2ccc(NC(=S)N3CCC(C)CC3)cc2nc1C` the TR-FRET ratio was 1940 (inactive). In the case of `CCC(=O)N1c2ccccc2NC2=C(C(=O)CCC2)C1c1ccco1` (centres undefined), the TR-FRET ratio is reported as 1690 (inactive). For `O=C(O)Cc1ccc(-c2ccccc2)cc1`, the TR-FRET ratio was 1790 (inactive). With `CCOCCCNC(=S)N1CCC(NC(=O)C2CCCCC2)CC1` the TR-FRET ratio was 1730 (inactive). In the case of `C=CCn1c(=NC(=O)c2ccc(S(=O)(=O)N3CCCC3)cc2)sc2cc(NC(C)=O)ccc21`, the TR-FRET ratio is reported as 1920 (inactive). For `Cc1cccc(-c2ncc(CN3CCC(CO)(CCCc4ccccc4)CC3)cn2)c1`, the TR-FRET ratio was 1880 (inactive). In the case of `COc1cccc(-n2nc(C(=O)N3CCN(Cc4ccccc4)CC3)c3ccccc3c2=O)c1`, the TR-FRET ratio is reported as 1300 (inactive). In the case of `O=C(C1CC1)N1N=C2CCCCC2C1(O)C(F)(F)F` (centres undefined), the TR-FRET ratio is reported as 1750 (inactive). In the case of `Cc1cc(NC(=O)COC(=O)c2ccc(F)c(S(=O)(=O)N3CCOCC3)c2)no1`, the TR-FRET ratio is reported as 1740 (inactive). With `Cc1ccc(-c2cc(C(=O)NCc3cn(C)nc3C)c3cc(Br)ccc3n2)cc1` the TR-FRET ratio was 2880 (active). In the case of `CNc1[nH]ncc1[N+](=O)[O-]`, the TR-FRET ratio is reported as 1620 (inactive). In the case of `Cc1ccc(NS(=O)(=O)c2cccs2)cc1S(=O)(=O)N1CCCCCC1`, the TR-FRET ratio is reported as 2400 (active). In the case of `Cc1nn(C)c(C(=O)NNC(=S)NC2CCCCC2)c1Cl`, the TR-FRET ratio is reported as 1630 (inactive). With `O=C(CSc1cccc[n+]1[O-])NCCCc1ccccc1` the TR-FRET ratio was 1620 (inactive). In the case of `O=C(/C=C\c1ccc2c(c1)OCO2)NC1(C(=O)Nc2ccc3c(c2)OCCO3)CCCCC1`, the TR-FRET ratio is reported as 1600 (inactive).
